Screening results as filed in PubChem.
SMARCA2 act – SMARCA2 (BRM) function activators, primary screen, cell-based, luminescence, high throughput. MG213 cells, MMTV-luciferase reporter, dexamethasone, overnight. activation, % at 9.1 µM. actives 1% (n = 370,000). AID 652017, 2013; in the data active = activation above about 7.8%;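 also: 0% = vehicle wells and 100% = reference activator wells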
FAS TE block – FAS thioesterase domain inhibitors, primary screen, biochemical, fluorescence intensity, uHTS; inhibition, % at 15 µM; actives 0.67% (n = 360,000); recombinant FAS-TE, OMFH fluorogenic substrate, fluorescence endpoint; Fatty acid synthase (Homo sapiens), P49327; AID 602261, 2012;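 active = compounds whose normalised, plate-corrected inhibition of enzyme fluorescence in the single-dose primary screen is 50% or more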;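 also: 0% = DMSO with enzyme and 100% = substrate without enzyme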
KLK7 zymogen act – proKLK7 zymogen activators, primary screen, biochemical, fluorescence intensity | purified proKLK7, EDANS-DABCYL substrate fluorescence; 100% is mature enzyme control, 0% vehicle | activation, % at 7 µM | actives 0.9% (n = 370,000);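 active = activation above the mean of all tested compounds plus 3 SD, computed per campaign excluding outliers beyond control limits, cut at about 13% in these data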
Target sequence (P49862 whole entry, looked up): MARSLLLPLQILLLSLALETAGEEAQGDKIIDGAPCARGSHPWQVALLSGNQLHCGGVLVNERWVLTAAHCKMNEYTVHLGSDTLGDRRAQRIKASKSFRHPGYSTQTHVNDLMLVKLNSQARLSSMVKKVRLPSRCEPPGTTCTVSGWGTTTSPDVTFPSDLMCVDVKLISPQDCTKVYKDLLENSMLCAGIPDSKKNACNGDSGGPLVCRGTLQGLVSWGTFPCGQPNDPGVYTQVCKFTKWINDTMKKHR
GAA850 FXN act – FXN promoter activators, primary screen, cell-based, luciferase luminescence, HEK293 lucGAA850 | HEK293 lucGAA850 FXN promoter luciferase reporter, 24 h; percent of 10 µM SAHA response | activation, % at 6 µM | actives 0.56% (n = 360,000) | AID 540364, 2011;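 active = activation above the average of all compounds screened plus 3 SD, cutoff fixed separately per campaign, cut at about 7.5% in these data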;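 also: 0% = DMSO wells and 100% = 10 µM SAHA wells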
SMARCA2 act conf – SMARCA2 (BRM) function activators, confirmation, cell-based, luminescence, triplicate | shares compounds with SMARCA2 act | MG213 cells, MMTV-luciferase with dexamethasone, overnight; MG213 cells expressing E1A, Rb sequestered; DMSO wells 0%, reference activator 100% | activation, % at 9.1 µM | actives 30% (n = 3,500);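 active = activation above its plate's cutoff, the mean activation of tested wells plus 3 SD, cut at about 7.9% in these data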
GAL4-VP16 Luc – GAL4-VP16 luciferase reporter activation, counter-screen for SMARCA2 (BRM) activator project, cell-based, pG5luc, luminescence, high throughput; actives 41% (n = 3,500); shares compounds with SMARCA2 act; AID 686939, 2013; activation, % at 9.1 µM; HEK293 GAL4-VP16 pG5luc reporter; scaled: DMSO wells 0%, SAHA wells 100%;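 active = activation above the solvent-only control well mean plus 3 SD, averaged across control plates, cut at about 5.2% in these data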
Numbers without * were called inactive. A selection: hits, their analogues and other compounds. The true share with any hit is near 2.9%.

Screening Cc1ccc(C(=O)N2CCCC(C(F)(F)F)C2)cc1S(=O)(=O)N1CCOCC1 (centres undefined) returned SMARCA2 act 8.0*, FAS TE block -6.8, KLK7 zymogen act 1.0, GAA850 FXN act 0.1, SMARCA2 act conf -0.8 and GAL4-VP16 Luc 0.0.
For CCn1c(C)cc(C(=O)COC(=O)c2cccnc2SC)c1C the results were SMARCA2 act 11.4*, FAS TE block 6.4, KLK7 zymogen act 0.1, GAA850 FXN act 4.4, SMARCA2 act conf 8.0* and GAL4-VP16 Luc 8.5*.
For Cc1ccc(C(=O)N2CCCC2)cc1S(=O)(=O)N1CCOCC1 the results were SMARCA2 act -1.3, FAS TE block -9.0, KLK7 zymogen act -0.2 and GAA850 FXN act 0.3.
`CC(=O)c1ccc(N2CCN(S(=O)(=O)c3ccc4c(c3)C(Cl)(Cl)C(=O)N4)CC2)cc1` gave SMARCA2 act 10.1*, FAS TE block 3.5, KLK7 zymogen act 0.7, GAA850 FXN act -2.2, SMARCA2 act conf 3.7 and GAL4-VP16 Luc 1.2.
O=C(Nc1nnc(-c2ccccc2SCc2ccccc2F)s1)Nc1ccccc1F was read as SMARCA2 act 8.3*, FAS TE block -7.2, KLK7 zymogen act -0.2, GAA850 FXN act 1.6, SMARCA2 act conf 2.1 and GAL4-VP16 Luc 2.0.
Screening CCOC(=O)Cc1c(C)nc2c(-c3ccccc3)c(C)nn2c1C returned SMARCA2 act 11.8*, FAS TE block 2.9, KLK7 zymogen act 0.8, GAA850 FXN act 2.4, SMARCA2 act conf 2.0 and GAL4-VP16 Luc 0.6.
O=c1[nH]c2ccccc2c2nc3ccccn3c12 was read as SMARCA2 act 12.0*, FAS TE block -7.0, KLK7 zymogen act -0.4, GAA850 FXN act 4.9, SMARCA2 act conf 16.3* and GAL4-VP16 Luc 7.1*.
For Cc1ccc(C(=O)N/N=C2\CC3CC=CC23)c(C)c1 (centres undefined) the results were SMARCA2 act 8.1*, FAS TE block -12.1, KLK7 zymogen act -0.7, GAA850 FXN act 2.3, SMARCA2 act conf -3.9 and GAL4-VP16 Luc -0.4.
For Cc1cc(C(=O)NCc2ccccc2)no1 the results were SMARCA2 act -1.1, FAS TE block -8.5, KLK7 zymogen act -0.2 and GAA850 FXN act 1.9.
For O=C(O)c1cc(C2CC2)nn1-c1ccccc1 the results were SMARCA2 act 3.1, FAS TE block -9.9, KLK7 zymogen act 0.3 and GAA850 FXN act -1.9.
For COc1ccc(C(=O)n2cc(C(=O)c3cc(C)ccc3O)cn2)cc1 the results were SMARCA2 act -0.6, FAS TE block -8.6, KLK7 zymogen act 0.3 and GAA850 FXN act 1.2.
`c1cc(-c2cc3cc4c(cc3cn2)OCO4)cs1` gave SMARCA2 act 8.9*, FAS TE block 3.9, KLK7 zymogen act 0.5, GAA850 FXN act 4.3, SMARCA2 act conf 3.3 and GAL4-VP16 Luc 7.9*.
Screening CC[C@]12c3[nH]c4cc(-c5ccco5)ccc4c3CCN1C(=O)[C@@H](CC(=O)NCCC1=CCCCC1)C[C@@H]2C(=O)N1CCN(C(=O)c2ccco2)CC1 returned FAS TE block 9.8 and GAA850 FXN act -1.4.
`O=C(COC(=O)c1ccncc1)Nc1cc(S(=O)(=O)N2CCOCC2)ccc1Cl` gave SMARCA2 act 2.4, FAS TE block -7.6, KLK7 zymogen act -0.8 and GAA850 FXN act -0.8.
For c1ccc2c(NCCCN3CCOCC3)c3ccccc3nc2c1 the results were SMARCA2 act 15.3*, KLK7 zymogen act -2.0, SMARCA2 act conf 27.7* and GAL4-VP16 Luc 1.3.
`CCN1c2ccccc2-c2nc3ccccc3n2C1c1cccnc1` (centres undefined) gave SMARCA2 act -3.5, FAS TE block -4.1, KLK7 zymogen act 10.1 and GAA850 FXN act 0.4.
`O=C(CNCc1ccc(F)cc1)Nc1ccc(C(=O)N2CCCCC2)cc1` gave SMARCA2 act -3.8, FAS TE block -6.9, KLK7 zymogen act -0.5 and GAA850 FXN act 0.3.
`CC(C)CN1C(=O)c2ccc(NC(=O)c3ccco3)cc2C1=O` gave SMARCA2 act -3.1, FAS TE block -0.2, KLK7 zymogen act 0.5 and GAA850 FXN act 3.7.
For Cc1ccc2nc(Cl)c3cc(C(=O)NCCCN4CCCC4)sc3c2c1 the results were SMARCA2 act 14.3*, FAS TE block -1.2, KLK7 zymogen act 0.1, GAA850 FXN act 4.7, SMARCA2 act conf 10.3* and GAL4-VP16 Luc 0.6.
O=C(Nc1cccc(-c2cn3cccnc3n2)c1)c1ccco1 was read as FAS TE block -7.1 and GAA850 FXN act -1.1.
Screening C/C(=N\NC(=O)c1ccc2c(c1)OCO2)c1ccc(NC(=O)CCCC(=O)O)cc1 returned SMARCA2 act 8.3*, FAS TE block -4.3, KLK7 zymogen act 1.0, GAA850 FXN act 2.9, SMARCA2 act conf -4.6 and GAL4-VP16 Luc 1.4.
`Cc1cccc(OCC(=O)Nc2cccc(C(=O)NCC(C)C)c2)c1` gave SMARCA2 act -3.1, FAS TE block -5.3, KLK7 zymogen act 0.1 and GAA850 FXN act -2.4.
Screening Cc1ccccc1N(C(=O)c1ccccn1)C(C(=O)NCc1ccccc1)c1cccnc1 (centres undefined) returned SMARCA2 act 4.0, FAS TE block -6.1, KLK7 zymogen act -0.5 and GAA850 FXN act -1.1.
COC(=O)N1C(=O)[C@@](c2ccccc2)(C(C)C)N1C(=O)OC was read as FAS TE block 0.6 and GAA850 FXN act -1.4.
`COc1ccc(OCC(=O)NC(=S)Nc2ccccc2F)cc1` gave SMARCA2 act 9.8*, FAS TE block 6.4, KLK7 zymogen act -0.2, SMARCA2 act conf 2.4 and GAL4-VP16 Luc 0.7.
Screening CC1(C)Cc2ccccc2-c2nnc(C(F)(F)F)n21 returned SMARCA2 act -2.3, FAS TE block -7.4, KLK7 zymogen act -0.1 and GAA850 FXN act 0.2.
`COc1ccc2c(c1)CCc1c(C(=O)NCc3cccnc3)noc1-2` gave SMARCA2 act 10.2*, FAS TE block -6.9, KLK7 zymogen act -0.8, GAA850 FXN act 0.4, SMARCA2 act conf 0.4 and GAL4-VP16 Luc 6.4*.
O=c1cnnc(SCCc2ccccc2)[nH]1 was read as SMARCA2 act 8.2*, FAS TE block -8.9, KLK7 zymogen act 0.1, GAA850 FXN act 0.0, SMARCA2 act conf -1.0 and GAL4-VP16 Luc 0.6.
For Cc1ccc(/C=C(\C#N)c2nc3ccccc3[nH]2)s1 the results were SMARCA2 act 10.4*, FAS TE block 2.1, KLK7 zymogen act -6.7, GAA850 FXN act 5.7, SMARCA2 act conf 18.9* and GAL4-VP16 Luc 10.8*.
Screening COC(=O)C1=C(C)N(c2ccc(F)cc2)C(=O)C1 returned SMARCA2 act -2.3, FAS TE block -6.9, KLK7 zymogen act 1.9 and GAA850 FXN act -0.9.
